Each structure is given as a SMILES string. Values joined by “and” are separate entries in the source; they are usually repeats but may differ in a detail not shown here. Equal entries are not always repeated. Inconclusive results are not listed. Unmarked numbers belong to inactive results. Active and inactive are the calls of the source. Calls follow the shape of the dose curve; as a rule, active = well fitted curve in the direction sought with a large enough effect; inconclusive = small, poorly fitted or top-dose-only effect, or another doubt; inactive = no such curve, though single readings can be large or run the other way.
% is scaled to controls: 0 for no effect and ±100 for the full control effect; potency is read from the fitted curve at half-maximal effect.

The experiment is described as follows: qHTS Assay for Identifying Gametocytocidal Compounds (AID 743244).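 As to max response: actives lower the fluorescent signal which means gametocytes are killed.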 Conditions: P. falciparum 3D7 stage III-V gametocytes, alamarBlue, 72 h; max response: active compounds read low. An outline of the steps:
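Viability read-out was resazurin reduction (alamarBlue, 24 h) measured at Ex 525/Em 598 nm. Beforehand, late-stage (III-V) 3D7 P. falciparum gametocytes at 20,000 cells/well were incubated with compound 72 h at 37C under 5% CO2.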
Turning to `CC(C)(C)NC(=O)[C@@H]1CN(Cc2cccnc2)CCN1C[C@@H](O)C[C@@H](Cc1ccccc1)C(=O)N[C@H]1c2ccccc2C[C@H]1O`, the max response is 5.54%.

As for `CN=C(NC#N)Nc1ccc(C2=NNC(=O)CC2C)cc1` (configuration not stated), the max response is -3.79%.

On to `CCC(C(=O)OCCN(CC)CC)c1ccccc1` (configuration not stated), for which the max response was -1.81%.

Turning to `CC[C@H](C)C(=O)O[C@H]1CCC=C2C=C[C@H](C)[C@H](CC[C@@H]3C[C@@H](O)CC(=O)O3)[C@H]21`, the max response is 15.8% and 37.7%.

For the compound `NCCC(O)(P(=O)(O)O)P(=O)(O)O`, the max response was 1.74%.

On to `COc1cc(-c2ccc(=O)[nH]n2)ccc1OC(F)F`, for which the max response was -3.31%.

In the case of `CCCCC1=NC2(CCCC2)C(=O)N1Cc1ccc(-c2ccccc2-c2nn[nH]n2)cc1`, the max response was 1.29%.

Regarding `Oc1c(I)cc(Cl)c2cccnc12`, the Potency was 7.94 µM (active).

Take `CN=C(NC#N)NCCSCc1csc(N=C(N)N)n1`: the max response was 5.67%.

As for `O=C(N/N=C/c1ccccc1O)c1ccncc1`, the max response is -7.05%.

In the case of `COCc1c(C(C)C)nc(C(C)C)c(/C=C/[C@@H](O)C[C@@H](O)CC(=O)O)c1-c1ccc(F)cc1`, the max response is -6.56%.

For `C[C@]12C=CC(=O)C=C1CC[C@@H]1[C@@H]2[C@@H](O)C[C@@]2(C)[C@H]1CC[C@]2(O)C(=O)CO`, the max response was 0.844%.

For the compound `CCN1CCN(c2cc3c(cc2F)c(=O)c(C(=O)O)cn3C2CC2)CC1`, the max response is 1.09%.

For `C[C@@H]1C[C@H]2[C@@H]3CCC4=CC(=O)C=C[C@]4(C)[C@@]3(F)[C@@H](O)C[C@]2(C)[C@H]1C(=O)CO`, the max response is 9.79%.

For the compound `CN1CCC(=C2c3ccccc3Sc3ccccc32)CC1`, the Potency was 15.8 µM (active).

Regarding `Cc1c(C)n(CCN(C)C)c2ccc(C(=O)OCCN(C)C)cc12`, the max response is 8.04%.

Consider `CCCC1O[C@@H]2C[C@H]3[C@@H]4CCC5=CC(=O)C=C[C@]5(C)[C@H]4[C@@H](O)C[C@]3(C)[C@]2(C(=O)CO)O1` (some centres not stated), for which the max response was -5.95% and 18.2%.

As for `CC(C)(C(=O)c1cccnc1)c1cccnc1`, the max response was 4.59%.

Consider `CC(=O)N(O)CCCCCNC(=O)CCC(=O)N(O)CCCCCNC(=O)CCC(=O)N(O)CCCCCN`, for which the max response was 17.5%.

With `Cc1onc(-c2c(Cl)cccc2Cl)c1C(=O)N[C@@H]1C(=O)N2[C@@H]1SC(C)(C)[C@@H]2C(=O)O`, the max response is -15.6%.

With `CCOc1ccc(NC(=O)CC(C)O)cc1` (configuration not stated), the max response was -2.08%.

Consider `CC(C)=CCC1C(=O)N(c2ccccc2)N(c2ccccc2)C1=O`, for which the max response was -12.9%.

As for `O=C(Nc1ccc(Oc2ccc(Cl)cc2)c(Cl)c1)c1cc(I)cc(I)c1O`, the max response is -9.6%.

In the case of `CCCCCCCCCCCCCCCC[N+](C)(C)CCN(Cc1ccc(OC)cc1)c1ncccn1`, the Potency is 7.08 µM (active).

Consider `CCCCCCCCCCCCCCCCCC(=O)OCC(O)CO` (configuration not stated), for which the max response was -12.5%.

For `CO/N=C1\CN(c2nc3c(cc2F)c(=O)c(C(=O)O)cn3C2CC2)CC1CN` (configuration not stated), the max response is -1.09%.

As for `NC(=O)C(=O)N/N=C/c1ccc([N+](=O)[O-])o1`, the Potency was 17.8 µM (active).

As for `C/C=C(/C(=C/C)c1ccc(O)cc1)c1ccc(O)cc1`, the max response was -1.19%.

Turning to `CC(CCc1ccccc1)NCC(O)c1ccc(O)c(C(N)=O)c1` (configuration not stated), the max response is 16.8%.

As to `C[C@H]1[C@H](NC(=O)/C(=N/OC(C)(C)C(=O)O)c2csc(N)n2)C(=O)N1S(=O)(=O)O` (stereo in doubt), the max response is -0.904%.

As for `Cc1c(F)c(N2CCNC(C)C2)cc2c1c(=O)c(C(=O)O)cn2C1CC1` (configuration not stated), the max response was -1.28%.

As to `CC(=O)Oc1ccc2c(c1)CC[C@@H]1[C@@H]2CC[C@]2(C)[C@@H](O)CC[C@@H]12`, the max response was 0.116%.

For `CCCSS/C(CCO)=C(\C)N(C=O)Cc1cnc(C)nc1N`, the max response is 2.02%.

Turning to `Cc1ncc(CSSCc2cnc(C)c(O)c2CO)c(CO)c1O`, the max response is -2.24%.

On to `CCOc1ccc(Cc2nccc3cc(OCC)c(OCC)cc23)cc1OCC`, for which the max response is 10.4%.

With `Cc1cc(N)c2cc(NC(=O)Nc3ccc4nc(C)cc(N)c4c3)ccc2n1`, the max response is -2.17%.

With `CC(=O)OCC(=O)NCCCOc1cccc(CN2CCCCC2)c1`, the max response was 8.95% and 5.62%.

The record behind these values is PubChem BioAssay (NCATS).
